Experimental data taken from PubChem BioAssay (NCI).
This is part of a sample that, as a whole, favours compounds with a hit. Of some 79,000 tested, about 15% had one in any assay. Activity calls are given as the source filed them. No stated cut-off is given here; in the data, active means growth inhibition above about 70%; inactive means the rest.

Key:
[1] = NCI Yeast Anticancer Drug Screen. Data for the rad52 strain (AID 147);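 further: 0% = growth of vehicle-treated control cultures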; conditions: S. cerevisiae rad52 mutant growth inhibition, stronger effect = higher value
In short: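 Growth of repair-deficient yeast cells was compared between compound-treated and vehicle-treated cultures to give percent inhibition.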

[2] = NCI Yeast Anticancer Drug Screen. Data for the wt1 strain (AID 149);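 further: 0% = growth of vehicle-treated wt1 cultures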; conditions: S. cerevisiae wt1 strain (SPY 50644) growth inhibition, stronger effect = higher value
In short: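 Readout: yeast growth inhibition, normalised to vehicle controls, in the wt1 strain exposed to test compounds.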

[3] = NCI Yeast Anticancer Drug Screen. Data for the mgt1 strain (AID 153); conditions: S. cerevisiae mgt1 mutant growth inhibition, stronger effect = higher value
In short: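 Compounds were applied to mgt1 mutant yeast, and growth was then compared against vehicle-treated control cultures to give percent inhibition.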

[4] = NCI Yeast Anticancer Drug Screen. Data for the rad50 strain (AID 155);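 further: 0% = growth of vehicle-only cultures of the same strain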; conditions: S. cerevisiae rad50 strain growth inhibition, stronger effect = higher value
In short: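 Compounds were tested on a yeast strain with an engineered DNA damage repair alteration; the reported value is growth inhibition normalised to vehicle treatment.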

[5] = NCI Yeast Anticancer Drug Screen. Data for the mec2-1 strain (AID 157); conditions: S. cerevisiae mec2-1 strain, stronger effect = higher value
In short: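 Compounds were applied to mec2-1 yeast cells. Their growth was then compared with that of vehicle-treated cultures to give growth inhibition.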

[6] = NCI Yeast Anticancer Drug Screen. Data for the rad14 strain (AID 159);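 further: 0% = growth of vehicle-treated control cultures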; conditions: S. cerevisiae rad14 strain growth inhibition, stronger effect = higher value
In short: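 Compound-treated yeast with a defined DNA-repair lesion; growth inhibition normalised to vehicle-treated cultures.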

[7] = NCI Yeast Anticancer Drug Screen. Data for the sgs1 mgt1 strain (AID 161);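 further: 0% = growth of cultures given vehicle only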; conditions: S. cerevisiae sgs1 mgt1 strain, stronger effect = higher value
In short: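 Growth of a repair-deficient yeast mutant was monitored after compound treatment and expressed as inhibition relative to vehicle-treated cultures.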

[8] = NCI Yeast Anticancer Drug Screen. Data for the CLN2oe strain (AID 163);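 further: 0% = growth of vehicle-only control cultures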; conditions: S. cerevisiae CLN2oe strain, stronger effect = higher value
In short: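 Cells of an engineered yeast line with disturbed cell-cycle regulation are treated with compound. Inhibition of growth is then calculated relative to the vehicle-treated reference.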

[9] = NCI Yeast Anticancer Drug Screen. Data for the cln2 rad14 strain (AID 165);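 further: 0% = growth equal to vehicle treated cultures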; conditions: S. cerevisiae cln2 rad14 strain, stronger effect = higher value
In short: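 Strain: cln2 rad14 yeast, altered in cell cycle control and DNA damage repair. Read-out: growth inhibition vs vehicle.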

[10] = NCI Yeast Anticancer Drug Screen. Data for the bub3 strain (AID 167); conditions: S. cerevisiae bub3 mutant strain, stronger effect = higher value
In short: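 Growth of a checkpoint-deficient yeast mutant is measured after compound exposure. Values represent inhibition relative to vehicle.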

[11] = NCI Yeast Anticancer Drug Screen. Data for the wt2 strain (AID 169);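 further: 0% = growth of vehicle-treated yeast cultures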; conditions: S. cerevisiae wt2 strain growth inhibition, stronger effect = higher value
In short: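 Growth of compound-treated yeast is measured and expressed as inhibition relative to vehicle-only controls.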

[12] = NCI Yeast Anticancer Drug Screen. Data for the mlh1 strain (AID 171);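 further: 0% = growth of vehicle-treated control cultures of the same strain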; conditions: S. cerevisiae mlh1 strain growth inhibition, stronger effect = higher value
In short: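 Test agents were incubated with yeast bearing a defined DNA damage repair or cell cycle control alteration; values are growth inhibition normalised to vehicle-treated cultures.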

[13] = NCI Yeast Anticancer Drug Screen. Data for the sgs1 strain (AID 173);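 further: 0% = growth of vehicle-only control cultures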; conditions: S. cerevisiae sgs1 mutant, stronger effect = higher value
In short: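 Strain with an altered DNA repair or cell cycle pathway exposed to compound. Growth then measured. Value = inhibition versus vehicle control.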

[14] = NCI Yeast Anticancer Drug Screen. Data for the mlh1 rad18 strain (AID 175); conditions: S. cerevisiae mlh1 rad18 strain growth inhibition, stronger effect = higher value
In short: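 A repair-deficient yeast strain is exposed to test compound, and growth is scored relative to vehicle-treated controls.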

[15] = NCI Yeast Anticancer Drug Screen. Data for the rad18 strain (AID 177); conditions: S. cerevisiae rad18 mutant growth inhibition, stronger effect = higher value
In short: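 DNA-repair-defective yeast; compound treatment; growth inhibition scored against vehicle.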

[16] = at 5.0 µM (retest, dose inferred, filed as 0.5)
[17] = at 50.0 µM (retest, dose inferred, filed as 5.0)

Measured: growth inhibition

O=C1C=CC(=O)N1c1ccc(N2C(=O)C=CC2=O)cc1
active: [1]; at 3.7 µM 93% | [1]; at 11.0 µM 100% | [1]; at 33.0 µM 100% | [1]; at 100.0 µM 99% | [2]; at 3.7 µM 95% | [2]; at 11.0 µM 100% | [2]; at 33.0 µM 100% | [2]; at 100.0 µM 98% | [3]; at 3.7 µM 102% | [3]; at 11.0 µM 100% | [3]; at 33.0 µM 100% | [3]; at 100.0 µM 98% | [4]; at 3.7 µM 97% | [4]; at 11.0 µM 100% | [4]; at 33.0 µM 100% | [4]; [17] 73% | [4]; at 50.0 µM 92.2% | [4]; at 100.0 µM 99% | [5]; at 3.7 µM 101% | [5]; at 11.0 µM 100% | [5]; at 33.0 µM 100% | [5]; [17] 82% | [5]; at 50.0 µM 94.4% | [5]; at 100.0 µM 99% | [6]; at 3.7 µM 101% | [6]; at 11.0 µM 100% | [6]; at 33.0 µM 100% | [6]; at 100.0 µM 99% | [7]; [17] 100% | [7]; at 50.0 µM 93.5% | [8]; at 11.0 µM 99% | [8]; at 33.0 µM 99% | [8]; at 100.0 µM 99% | [9]; [17] 100% | [9]; at 50.0 µM 92.3% | [10]; at 3.7 µM 96% | [10]; at 11.0 µM 100% | [10]; at 33.0 µM 100% | [10]; [17] 99% | [10]; at 50.0 µM 92.8% | [10]; at 100.0 µM 99% | [11]; at 3.7 µM 91% | [11]; at 11.0 µM 99% | [11]; at 33.0 µM 100% | [11]; at 100.0 µM 98% | [12]; at 3.7 µM 99% | [12]; at 11.0 µM 100% | [12]; at 33.0 µM 100% | [12]; at 100.0 µM 99% | [13]; at 3.7 µM 99% | [13]; at 11.0 µM 99% | [13]; at 33.0 µM 100% | [13]; at 100.0 µM 99% | [14]; [17] 75% | [14]; at 50.0 µM 92.5% | [15]; at 3.7 µM 90% | [15]; at 11.0 µM 100% | [15]; at 33.0 µM 100% | [15]; at 100.0 µM 99%
inactive: [1]; at 1.2 µM 43% | [2]; at 1.2 µM 33% | [3]; at 1.2 µM 60% | [4]; at 1.2 µM 32% | [4]; [16] 44% | [5]; at 1.2 µM 46% | [5]; [16] 39% | [6]; at 1.2 µM 17% | [7]; [16] -16% | [8]; at 1.2 µM 35% | [8]; at 3.7 µM 59% | [9]; [16] 47% | [10]; at 1.2 µM 48% | [10]; [16] 19% | [11]; at 1.2 µM 9% | [12]; at 1.2 µM 49% | [13]; at 1.2 µM 41% | [14]; [16] 37% | [15]; at 1.2 µM 46%
